Measurements: the supplement of paper PMC10933113
Structures can show the parent of a compound that is named as a salt. ± gives the uncertainty stated by the source.

Tested on: THP-1
Assay: CD86 surface expression induction over DMSO control (% over DMSO); higher = stronger dendritic cell activation
Settings: exposure time: 24 h
Procedure: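 hCLAT-like CD54 and CD86 surface expression on THP1 cells after 24 h exposure at a single concentration (highest non-cytotoxic concentration, or 100-200 µM if not cytotoxic). Flow cytometry (iQue) was run on 5,000 live cells.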

SMILES | CD86 surface expression induction
CCCCCCCCCCC=CC1CC(=O)OC1=O (stereo not given) [3-(Dodecenyl)dihydro-2,5-furandione] (200 µM) | -8.58 ± 3
N=C(N)NN=C(/C=C/c1ccc([N+](=O)[O-])o1)/C=C/c1ccc([N+](=O)[O-])o1 [Nitrovin] (10 µM) | 88.4 ± 21
CC(C)(C)c1cc(O)ccc1O [tert-Butylhydroquinone] (100 µM) | 66.8 ± 57
Sc1nc2ccccc2s1 [2-Mercaptobenzothiazole] (100 µM) | -1.26 ± 3.2
O=C(CCCCCCC(=O)Nc1ccccc1)NO [Vorinostat (SAHA)] (100 µM) | 5.02 ± 4
Nc1ccccc1N [1,2-Phenylenediamine*] (200 µM) | 88.8 ± 49
COc1ccc(C(=O)c2ccc(C)cc2)c(O)c1 [Mexenone] (300 µM) | 18.8 ± 32
CCCCCCCCCCCCN(CCO)CCO [Lauryldiethanolamine] (10 µM) | -16.1 ± 0.72
O=C1c2cccc(O)c2C(=O)c2c(O)cccc21 [Danthron] (100 µM) | 6.93 ± 0.81
S=C(NC1CCCCC1)NC1CCCCC1 [N,N'-Dicyclohexylthiourea] (10 µM) | -17.9 ± 4.5
C=CC(=O)OCCOC(=O)CCC(=O)O [4-[2-(Acryloyloxy)ethoxy]-4-oxobutanoic acid] (200 µM) | -12.9 ± 36
CCN(CC)CCSC(=O)C(c1ccccc1)c1ccccc1 [Thiphenamil] (200 µM) | 107 ± 65
CC(=O)Oc1ccc(C(c2ccc(OC(C)=O)cc2)c2ccccn2)cc1 [Bisacodyl] (100 µM) | 26.6 ± 55
CC(=O)C1(C)CC2=C(CCCC2(C)C)CC1C (stereo not given) (100 µM) | 9.62 ± 13
CC(C)CCCCCCCOC(=O)c1ccc(C(=O)OCCCCCCCC(C)C)c(C(=O)OCCCCCCCC(C)C)c1 [Triisodecyl trimellitate] (163 µM) | -10.7 ± 1.8
CC1COc2ccccc2N1C(=O)C(Cl)Cl (stereo not given) [Benoxacor] (10 µM) | 17.1 ± 5.4
O=C(O)CCCCCCCCC(=O)O [Decanedioic acid] (200 µM) | -3.64 ± 3
O=C(NS(=O)(=O)/C=C/c1cccs1)c1ccc(F)cc1Br (200 µM) | -2.46 ± 4
CC(C)NC(=O)c1ccc(C=O)cc1 [N-isopropyl-4-formylbenzamide] (100 µM) | -3.04 ± 5.2
Cc1occc1S [2-Methyl-3-furanthiol] (200 µM) | 33 ± 9.3

SMILES | CD86 surface expression induction
C=CC(C)(CCC=C(C)C)OC(=O)CC(C)C (stereo not given) [Linalyl isovalerate] (200 µM) | 4.35 ± 0.78
O=C(NS(=O)(=O)/C=C/c1ccccc1)c1ccc(F)cc1Cl (200 µM) | -3.08 ± 4.4
O=c1n(CC2CO2)c(=O)n(CC2CO2)c(=O)n1CC1CO1 (stereo not given) [Triglycidyl isocyanurate] (10 µM) | 0.85 ± 1.2
O=C(Nc1ccccc1)c1cc(Cl)ccc1O [5-Chlorosalicylanilide] (10 µM) | -11.7 ± 12
O=C(CS)Nc1ccccc1 [Thioglycolic acid anilide] (300 µM) | 34.4 ± 2
N=C1C=CC(=C(c2ccc(N)cc2)c2ccc(N)cc2)C=C1 [C.I. Basic Red 9 monohydrochloride] (10 µM) | -3.84 ± 5
CC(C)(C)OC(=O)c1ccc(O)cc1 [tert-Butyl 4-hydroxybenzoate] (100 µM) | -2.42 ± 14
C/C=C1\C(=O)C[C@H]2[C@@H]3CCC4=CC(=O)CC[C@]4(C)[C@H]3CC[C@]12C [Guggulsterone Z] (100 µM) | -9.87 ± 7.2
CCC(=O)C=Cc1ccc(OC)cc1 [1-(4-Methoxyphenyl)-1-pentene-3-one] (200 µM) | 6.83 ± 10
C=C1CC[C@H](O)C/C1=C/C=C1\CCC[C@]2(C)[C@@H]([C@H](C)/C=C/[C@H](C)C(C)C)CC[C@@H]12 [Ergocalciferol*] (100 µM) | 74 ± 130
CC(C)(C)c1cc(O)c(C(C)(C)C)cc1O [2,5-Di-tert-butylbenzene-1,4-diol] (100 µM) | 6.5 ± 4.4
COC(=O)Nc1nc2cc([S+]([O-])c3ccccc3)ccc2[nH]1 (stereo not given) [Oxfendazole] (100 µM) | 13.3 ± 2.3
C=CC(=O)OCCCCCCOC(=O)C=C [1,6-Hexanediol diacrylate] (100 µM) | 24.1 ± 16
C=CCOC(=O)/C=C\C(=O)OCC=C [Diprop-2-en-1-yl (2Z)-but-2-enedioate] (203 µM) | 29.9 ± 1.4
[Cl][Bi]([Cl])([c]1ccccc1)([c]1ccccc1)[c]1ccccc1 [Triphenylbismuthine dichloride] (10 µM) | 53 ± 6.3
CCCCc1ccc2[nH]c(NC(=O)OC)nc2c1 [Parbendazole*] (200 µM) | 65.8 ± 110
CCCCCCCCCCCCCC[N+](C)(C)C [Tetradonium bromide] (10 µM) | 53 ± 19
c1ccc(-c2ccccn2)nc1 [2,2'-Dipyridyl] (200 µM) | 0.3 ± 28
O=C1c2ccccc2C(=O)C1c1ccc2ccccc2n1 [D & C Yellow II] (10 µM) | -14.2 ± 7.4
CCCCCCC(C)O (stereo not given) [2-Octanol] (200 µM) | 0.56 ± 6.7
